# The supplement of paper PMC3342239
# Where a name gives a salt, the structure may show the parent alone.
# Tested on: Saccharomyces cerevisiae
# Experiment: fraction of cells in G1 phase (DNA content, flow cytometry); higher = more cells with unreplicated DNA (G1 delay)
# Settings: temperature: 30 C; YPD; JTY2953 pdr5 snq2 (sensitized); drug added to: cultures diluted from stationary phase; 6-7 h
# Outline: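 For the G1 fraction, the Dean-Jett-Fox G1 peak area was divided by the sum of the G1 and G2/M areas. S. cerevisiae in YPD at 30°C received library drugs and was fixed 6–7 h later for sensitized JTY2953 (diluted 1∶200 from overnight, final 20 µg/ml), 6 h later for dividing JTY2953, or 4.33 h later for BY4741. Fixed cells were stained with SYTOX Green and 10,000 events recorded by flow cytometry.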
row,Compound,fraction of cells in G1 phase
1,COc1ccccc1O [Guaiacol] (161.108 µM),0.531
2,COc1ccc([C@@H]2Sc3ccccc3N(CCN(C)C)C(=O)[C@@H]2OC(C)=O)cc1 [Diltiazem] (44.3459 µM),0.544
3,Cc1ccc(C(=O)c2ccc(CC(=O)O)n2C)cc1 [Tolmetin Na] (77.7328 µM),0.482
4,CC(C)[N+]1(C)[C@@H]2CC[C@H]1CC(OC(=O)C(CO)c1ccccc1)C2 (stereo not given in full) [Ipratropium Br] (60.1563 µM),0.508
5,CC(C)(C)NCC(O)c1ccc(O)c(CO)c1 (stereo not given) [Salbutamol sulfate] (83.5711 µM),0.535
